# According to PubChem BioAssay (EPA / NIEHS):
# Records with an inconclusive call do not appear. A structure can be active in one record and inactive in another. Activity calls are given as the source filed them. The calls were made as follows, unless noted: active = hit-call score of the fitted dose curve at least 0.9, where 1 is the maximum; inconclusive = response in the unintended direction; inactive = score below 0.9.
# Experiments:
# [1] = CCTE_Shafer_MEA_dev_per_network_spike_spike_number_mean: CCTE's Neural Network Formation Assay for Mean Number of Spikes in a Network Spike, Shafer Lab (AID 2284053; active = hit-call score of the fitted dose curve at least 0.9, where 1 is the maximum; inactive = score below 0.9;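 as to AC50: fitted as decrease in spikes per network spike relative to DMSO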)
# Method in brief: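 Rat cortical primary cultures on 48-well MEA; compound from day 0, re-dosed with full media change DIV 5, 9. Recorded DIV 5, 7, 9, 12; spikes in 0.05 s window at network-spike peak ÷ total network spikes; AUC; loss vs DMSO.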
# [2] = CCTE_Shafer_MEA_dev_per_network_spike_spike_percent: CCTE's Neural Network Formation Assay for Percent of Spikes in a Network Spike, Shafer Lab (AID 2284054; active = hit-call score of the fitted dose curve at least 0.9, where 1 is the maximum; inactive = score below 0.9)
# Method in brief: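 Rat primary cortical neurons were grown on 48-well MEA plates (16 electrodes/well), exposed from plating day 0 through day 12, with treatment renewed on DIV 5 and 9. Percent of spikes within 0.05 s network-spike peaks was measured, summarised as AUC across days 5, 7, 9, 12.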
# [3] = CCTE_Shafer_MEA_dev_LDH: CCTE's Lactate Dehydrogenase Assay for Cytotoxicity in the Neural Network Formation Assay, Shafer Lab (AID 2284068);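 also: exposure for twelve days from plating with re-dosing on DIV 5 and 9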
# Procedure: CCTE_Shafer_MEA_dev assay is conducted using Axion Biosystems 48 well microelectrode array (MEA) plates and Maestro recording system. Each well of the MEA plate contains a grid of 16 microelectrodes embedded in the culture surface. Electrically active cells, such as neurons, can be cultured over the electrodes, and electrical activity in these cells can be recorded extracellularly. The spontaneous firing of neurons is captured from each electrode on a microsecond timescale providing both temporally and spatially precise data. […] The CCTE_Shafer_MEA_dev assay uses primary cultures of rat cortical neurons. Recordings are made on days post-plating 5, 7, 9 and 12. As these cultures mature over time, neural networks develop functional activity and form cohesive networks in which electrical activity can be highly coordinated. CCTE_Shafer_MEA_dev_LDH is 1 of 19 assay components of the CCTE_Shafer_MEA_dev assay. It measures the lactate dehydrogenase enzyme activity using spectrophotometry.Data from the assay component CCTE_Shafer_MEA_dev_LDH was analyzed into 1 assay endpoint. This assay endpoint, CCTE_Shafer_MEA_dev_LDH, was analyzed in the positive analysis fitting direction relative to DMSO as the negative control and baseline of activity. Using a type of viability reporter, loss-of-signal activity can be used to understand cell viability.
# On the day prior to culture, each well was coated thoroughly with 150 uL of 0.05% polyethyleneimine (PEI, Sigma Cat P3143) in 50 mM HEPES (Sigma Cat H7523) at a pH of 8. The plate was incubated at 37C for one hour. PEI was rinsed out with 500 uL of sterile water three times. Plates were stored at 4C until the day of culture. This culture was plated at a seeding density of 1.5 x 10^5 cells/well on a 48-well MEA plate, prepared as described above. Cells were administered via a 25 uL media/laminin ([…]; Sigma Cat L2020-1MG) drop directly onto the microelectrode array, as adding the cells with the laminin results in better attachment than pre-coating with laminin. After 2 hours, an additional 475 uL of cortical media was added and the cells returned to the incubator. Exposure starts at day 0 of plating and is continued over twelve days of network development until the experiment is terminated. Cells are fed with fresh medium on DIV 5 and 9, following the recordings on those days. The entire volume of media in the well is exchanged and any vehicle or compound treatment is renewed. Complete details are found in OP-NHEERL/ISTD/SBB/TJS/2015-03-r0 (available on request, email shafer.tim@epa.gov). Measurement of the electrical activity is non-invasive, and recordings can be made from the same plate over multiple different days of the culture. In cortical neurons, this allows for the measurement of extracellular action potentials over the period during which networks form in the MEA plate.
# [4] = CCTE_Shafer_MEA_dev_mutual_information_norm: CCTE's Neural Network Formation Assay for Mutual Information Normalization, Shafer Lab (AID 2284091; active = hit-call score of the fitted dose curve at least 0.9, where 1 is the maximum; inactive = score below 0.9;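 as to AC50: mutual information between electrodes summarised as area under curve across four recording days; potency is for a decrease in mutual information relative to DMSO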)
# Method in brief: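 Primary rat cortical neurons on PEI-coated 48-well MEA plates, 1.5 x 10^5 cells/well, exposed from day 0 through day 12 with re-dosing at DIV 5 and 9. Mutual information between electrodes recorded days 5, 7, 9, 12; trapezoidal AUC, loss-of-signal fit versus DMSO.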
# [5] = UKN5_HCS_SBAD2_cell_viability: Viability Assessment in the University of Konstanz (UKN) Leist Lab Neurite Outgrowth Assay in human iPSC-derived immature Dorsal Root Ganglia Neurons (UKN5) (AID 2284056; active = hit-call score of the fitted dose curve at least 0.9, where 1 is the maximum; inactive = score below 0.9)
# Method in brief: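 iPSC-derived immature peripheral neurons (SBAD2) seeded on Matrigel with CHIR99021, SU5402 and DAPT, dosed 1 h later for 24 h. Viability from Hoechst H-33342 and calcein-AM live staining, high-content imaging; bidirectional fit versus DMSO.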
# [6] = UKN5_HCS_SBAD2_neurite_outgrowth: University of Konstanz (UKN) Leist Lab Neurite Outgrowth Assay in human iPSC-derived immature Dorsal Root Ganglia Neurons (UKN5) (AID 2284070; active = hit-call score of the fitted dose curve at least 0.9, where 1 is the maximum; inactive = score below 0.9); conditions: actives raise or lower the signal
# Procedure: UKN5_HCS_SBAD2 is a cell-based, multiplexed-readout assay screening for neurite outgrowth and cell viability that uses SBAD2 (peripheral neurons differentiated from iPSC), a human peripheral nervous system cell line, with measurements taken at […] after chemical dosing in a microplate: 96-well plate. UKN5, also referred to as PeriTox, is an assay that uses human iPSC line SBAD2 as a model of peripheral neurons. Following 24 hr chemical exposures in multi-well plates, neurite area is evaluated as a marker of neurite outgrowth using high-content imaging of cells stained with calcein-AM. Cell viability is assessed using stain Hoechst H-33342.UKN5_HCS_SBAD2_neurite_outgrowth is an assay component measured from the UKN5_HCS_SBAD2 assay. It is designed to make measurements of neurite outgrowth, a form of morphology reporter, as detected with Fluorescence intensity signals by HCS Fluorescent Imaging.The assay endpoint UKN5_HCS_SBAD2_neurite_outgrowth was analyzed with bidirectional fitting relative to DMSO as the negative control and baseline of activity. Using a type of morphology reporter, gain or loss-of-signal activity can be used to understand developmental effects. To generalize the intended target to other relatable targets, this assay endpoint is annotated to the neurodevelopment intended target family, where the subfamily is neurite outgrowth. […]
# [7] = CCTE_Shafer_MEA_dev_AB: CCTE's Alamar Blue Assay for Cytotoxicity in the Neural Network Formation Assay, Shafer Lab (AID 2284083);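 also: resazurin reduction fluorescence as viability of cultured neurons; twelve days of exposure from plating with re-dosing on DIV 5 and 9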
# Method in brief: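 Rat cortical primary cultures, 1.5 x 10^5 cells/well on MEA; continuous compound exposure over 12 days of network development, re-dosed with full medium change DIV 5 and 9. Alamar Blue fluorescence; loss of signal = cytotoxicity vs DMSO baseline.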
# [8] = test system: DIO3 (gene 1735); experiment: CCTE_GLTED_hDIO3: CCTE's human Deiodinase 3 (DIO3) Inhibition Assay, Great Lakes Toxicology and Ecology Division (GLTED) Lab (AID 2284055);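 as to AC50: potency is for inhibition seen as loss of released iodide signal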
# Method in brief: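 Enzyme activity is tracked as iodide release from substrate by recombinant human DIO3 over 3 h with chemical present. A second Sandell-Kolthoff step converts iodide to an absorbance signal, fitted relative to DMSO.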
# [9] = CCTE_Shafer_MEA_acute_LDH: CCTE's Lactate Dehydrogenase Assay for Cytotoxicity in the Neural Acute Assay, Shafer Lab (AID 2284086);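 also: active means LDH release rises above DMSO vehicle level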
# Method in brief: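 Released lactate dehydrogenase, read at 490 nm, indicated cytotoxicity after acute 40-min compound treatment of rat cortical neuron networks grown on 48-well MEA plates.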
# [10] = CCTE_Shafer_MEA_acute_AB: CCTE's Alamar Blue Assay for Cytotoxicity in the Neural Acute Assay, Shafer Lab (AID 2284069);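 also: active compounds lower the viability signal compared with DMSO wells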
# Method in brief: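 Read-out: resazurin fluorescence (ex 544, em 590 nm) after CTB reagent at 1:6 dilution in fresh media. Cells: primary rat cortical neuron networks, DIV 13 or 15, chemically exposed on MEA plates; DMSO as negative control/baseline.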
smiles,measurement,setting,value
c1ccc2scnc2c1,outcome,[1],inactive
same,outcome,[2],inactive
same,outcome,[3],inactive
same,outcome,[4],inactive
CC(C)Cc1ccc(C(C)C(=O)O)cc1 (stereo not drawn),outcome,[1],inactive
same,AC50,[2],15 µM (active)
same,outcome,[5],inactive
same,AC50,[3],15 µM (active)
same,outcome,[6],inactive
same,AC50,[7],2.98 µM (active)
same,AC50,[4],3.62 µM (active)
CCCCC(CC)COC(=O)COc1ccc(Cl)cc1C (stereo not drawn),outcome,[1],inactive
same,outcome,[2],inactive
same,outcome,[4],inactive
CCCCCCCCOC(=O)c1ccc(O)cc1,AC50,[8],30.7 µM (active)
CC(=O)c1ccc(C)cc1,outcome,[9],inactive
c1ccc(OCCOc2ccccc2)cc1,outcome,[10],inactive
same,outcome,[9],inactive
CCCCN(CCO)CCO,outcome,[10],inactive
CCCO[Si](OCCC)(OCCC)OCCC,outcome,[9],inactive
CC(C)(CO)CO,outcome,[10],inactive
same,outcome,[9],inactive
C[C@]12CC[C@@H]3c4ccc(O)cc4CC[C@H]3[C@@H]1CC[C@@H]2O,outcome,[1],inactive
same,outcome,[2],inactive
same,outcome,[3],inactive
same,AC50,[7],6.6 µM (active)
same,outcome,[7],inactive
same,outcome,[4],inactive
O=C(c1ccc(OCCN2CCCCC2)cc1)c1c(-c2ccc(O)cc2)sc2cc(O)ccc12,outcome,[10],inactive
same,outcome,[9],inactive
C=C(C)C(=O)OCCC(C)OC(=O)C(=C)C (stereo not drawn),AC50,[8],36.9 µM (active)
CCCCC/C=C\C=C\C(=O)OCC,AC50,[8],26.6 µM (active)
CCn1cc(C(=O)O)c(=O)c2ccc(C)nc21,outcome,[9],inactive
N#CCCNCCC#N,outcome,[1],inactive
same,outcome,[2],inactive
same,outcome,[3],inactive
same,outcome,[4],inactive
CC/C(=C(\c1ccccc1)c1ccc(OCCN(C)C)cc1)c1ccccc1,AC50,[1],0.0668 µM (active)
same,AC50,[2],3.89 µM (active)
same,AC50,[8],84.2 µM (active)
same,outcome,[8],inactive
same,AC50,[3],2.87 µM (active)
same,outcome,[10],inactive
same,AC50,[7],5 µM (active)
same,AC50,[4],0.196 µM (active)
CCCCOCCOCCO,outcome,[9],inactive
N[C@@H](CCC(=O)O)C(=O)O,outcome,[1],inactive
same,outcome,[2],inactive
same,outcome,[3],inactive
same,outcome,[7],inactive
same,outcome,[9],inactive
same,outcome,[4],inactive
CC(=O)OC/C=C(C)/C=C/C=C(C)/C=C/C1=C(C)CCCC1(C)C,AC50,[8],37.8 µM (active)
